The list is not random: actives were taken first. Their share in the collection is about 6.7%.
SW480 rereplic: A quantitative high throughput screen for small molecules that induce DNA re-replication in SW480 colon adenocarcinoma cells. SW480 DNA re-replication, Hoechst DNA content imaging, 48 h. Potency, µM (highest dose often 46.1 µM), most hits filed as activators. hit rate 1.8% among 340,000; also: nearly all actives have a fitted effect of over 55% in size
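Cells (250 per well) received 23 nL compound or DMSO by pin tool and were kept 48 hr at 37 C, 5% CO2. Nuclei were then stained with Hoechst for 40 min and scanned for DNA content.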
KB-3-1 tox: qHTS assay for MDR1-selective chemotherapeutics: Primary screen using the parental adenocarcinoma cell KB-3-1; KB-3-1 viability, CellTiter-Glo ATP luminescence, 72 h; Potency, µM (titrated, usually from 46.1 µM), hits mostly cytotoxic; hit rate 1.4% among 400,000; also: nearly all actives have a fitted effect of over 60% in size
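Cytotoxicity measured as CellTiter-Glo luminescence after 72 h at 37 C. Compound titrations were pinned onto drug-naive KB-3-1 parental adenocarcinoma cells grown in DMEM with 10% FBS, and normalized data fitted to concentration-response curves.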
MCF10A rereplic: A quantitative high throughput screen for small molecules that induce DNA re-replication in MCF 10a normal breast cells | MCF 10A DNA re-replication, Hoechst nuclear intensity, 48 h | hit rate 2.9% among 350,000 | AID 624296, 2012 | Potency, µM (series often up to 46.1 µM), usual class: activators; also: nearly all actives have a fitted effect of over 50% in size
PINK1 expr mod: A Quantitative High throughput Screen to Identify Chemical Modulators of PINK1 Expression | PINK1 immunofluorescence, high-content cytometry, 24 h | Potency, µM (top dose mostly 76.6 µM), most hits filed as activators | hit rate 0.2% among 410,000; active = well fitted activation curve with a large enough effect; inconclusive = small, poorly fitted or top-dose-only effect; cell line not stated here; also: nearly all actives have a fitted effect of over 65% in size
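A stable cell line was treated with compounds at 5 concentrations for 24 hours, with CCCP as control. PINK1 levels and mitochondrial localization were measured by immunofluorescence with mitochondrial, cell and nuclear markers after fixation, read by laser-scanning cytometry.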
KB-V1 MDR tox: qHTS assay for MDR1-selective chemotherapeutics: Primary screen using the drug-selected MDR subline cells KB-V1; Potency, µM (titrated, usually from 46.1 µM), usual class: cytotoxic; KB-V1 MDR cells viability, CellTiter-Glo, 72 h; hit rate 3.4% among 400,000; also: nearly all actives have a fitted effect of over 60% in size
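KB-V1 MDR subline cells in DMEM (phenol-red free, 10% FBS) exposed to compounds in qHTS concentration series for 72 h at 37 degrees C. Viability read by CellTiter-Glo luminescence; concentration-effect curves fitted after normalization and correction.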
Large screens that a line does not name were inactive. Unless noted, calls follow the shape of the dose curve; as a rule, active = well fitted curve in the direction sought with a large enough effect; inconclusive = small, poorly fitted or top-dose-only effect, or another doubt; inactive = no such curve, though single readings can be large; an effect the other way counts as inactive or inconclusive.

Cc1cn2c(=O)cc(COc3cccc(NC(=O)c4ccc(C(C)(C)C)cc4)c3)nc2s1	none (no result: SW480 rereplic, KB-3-1 tox, MCF10A rereplic, KB-V1 MDR tox)
Cc1ccc2c3c(c(SCC(=O)Nc4nonc4C)nc2c1)CCCC3	MCF10A rereplic inconclusive, PINK1 expr mod 10µM
COc1cc(Cl)c(C)cc1NC(=O)CCc1c(C)nc2c3cccnc3nn2c1C	none (no result: SW480 rereplic, MCF10A rereplic)
CCOc1ccc2nc(NCCNC(=O)Nc3cccc(C)c3)c(C#N)cc2c1	SW480 rereplic 9.2µM, KB-3-1 tox inconclusive, MCF10A rereplic inconclusive, KB-V1 MDR tox inconclusive
Cn1c(=O)c2c(-c3ccccc3)n(C3CCCCC3)cc2n(C)c1=O	KB-V1 MDR tox 20.6µM
COc1cccc(OCc2cc(C3Nc4ccccc4C(=O)N3Cc3ccco3)ccc2OC)c1 (configuration not stated)	KB-V1 MDR tox 4.1µM
CCc1ccc(N2CC(C(=O)Nc3ccc(C)c(S(=O)(=O)N4CCOCC4)c3)CC2=O)cc1 (configuration not stated)	KB-V1 MDR tox 23.1µM
Cc1ccc(N2C(=O)CSC23C(=O)N(CC(=O)NC2CCCCC2)c2ccccc23)cc1 (configuration not stated)	KB-V1 MDR tox 18µM (no result: SW480 rereplic, MCF10A rereplic)
CC(=O)c1c(C)nc2sc3c(=N)n(N)cnc3c2c1-c1ccc(Cl)cc1	KB-3-1 tox inconclusive, KB-V1 MDR tox 18µM
CCOc1ccc(NC(=O)c2c(NC(=O)c3ccco3)sc3c2CCC(C(C)(C)C)C3)cc1 (configuration not stated)	KB-V1 MDR tox inconclusive (no result: SW480 rereplic, MCF10A rereplic)
CCC(C(=O)NCc1ccccc1Cl)n1nc(C)c2sc3ccccc3c2c1=O (configuration not stated)	none (no result: SW480 rereplic, MCF10A rereplic)
COc1cc(C(=O)NCCOc2cc(C)cc(C)c2)c(Br)c(OC)c1OC	SW480 rereplic inconclusive, MCF10A rereplic inconclusive, KB-V1 MDR tox 10.3µM
Cc1cc(NC(=O)CSc2nc3ccccc3c(=O)n2Cc2ccc(F)cc2)no1	MCF10A rereplic inconclusive, PINK1 expr mod inconclusive
Cc1ccc(/C=C2\SC(=S)N(CCC(=O)NCCCN3CCOCC3)C2=O)cc1	MCF10A rereplic inconclusive
CN(Cc1ccc(Br)s1)C(=O)CNC(=O)c1ccc2c(c1)OCO2	KB-V1 MDR tox 20.6µM
COc1ccccc1NC(=O)CNC(=O)c1ccc(Br)o1	none
CCCn1c(=N)c(C(=O)NCc2cccnc2)cc2c(=O)n3ccccc3nc21	none (no result: SW480 rereplic, MCF10A rereplic)
Cc1nc(Cc2nnc(SC(C)C(=O)Nc3ccccc3)o2)cs1 (configuration not stated)	none (no result: SW480 rereplic, MCF10A rereplic)
CCOC(=O)[C@]12CCCC=C1N(Cc1cccc3ccccc13)C(=O)[C@H](CC(=O)NCCc1ccccc1OC)C2	KB-3-1 tox inconclusive, KB-V1 MDR tox inconclusive (no result: SW480 rereplic, MCF10A rereplic)
Cc1cccn2c(=O)c3cc(C(=O)NCC4CCCO4)c(=N)n(Cc4cccnc4)c3nc12 (configuration not stated)	SW480 rereplic 9.2µM, MCF10A rereplic 13µM
Cc1ccc2nc(-c3ccco3)c(Nc3ccccc3)n2c1	SW480 rereplic inconclusive, KB-V1 MDR tox 10µM
O=C(c1ccccc1)c1coc2c1C(=O)c1ccccc1C2=O	MCF10A rereplic inconclusive
CC(=O)c1cccc(NC(=O)C2CCN(C(=O)c3cccs3)CC2)c1	none
C=CCN1C(=O)/C(=C/c2ccc(OC(C)=O)c(OCC)c2[N+](=O)[O-])SC1=S	KB-3-1 tox inconclusive, MCF10A rereplic 3.66µM, PINK1 expr mod 4.47µM, KB-V1 MDR tox inconclusive
NCCCn1c(C(=O)c2cc(Cl)c(N)c(Cl)c2)c2ccc([N+](=O)[O-])cc2[n+]1[O-]	SW480 rereplic 1µM, KB-3-1 tox inconclusive
Cc1cc(C(C)(C)C)cc(C)c1S(=O)(=O)N1CCN(C(=O)c2cc([N+](=O)[O-])c[nH]c2=O)CC1	none
CCC(C)(C)NC(=S)Nc1ccc(-c2nc3ccc(C)cc3s2)cc1	SW480 rereplic inconclusive, MCF10A rereplic inconclusive
COc1ccc2[nH]c(=O)c(CN(C(C)=O)C3CCCCC3)cc2c1	none (no result: PINK1 expr mod)
CCCCn1c(=O)[nH]c(=O)c2c1nc(-c1ccc(-c3ccccc3Br)o1)n2CCOC	MCF10A rereplic inconclusive, KB-V1 MDR tox inconclusive
CCN(c1ccccc1)S(=O)(=O)c1ccc(OC)c(NC(=O)C2CCC2)c1	SW480 rereplic inconclusive, MCF10A rereplic 18.4µM (no result: KB-3-1 tox, KB-V1 MDR tox)

Compound activity: PubChem, National Center for Advancing Translational Sciences (NCATS)
